Experimental data reported in PubChem BioAssay (EPA / NIEHS).
Where “and” joins values, the source holds several entries; their conditions need not be identical. Equal entries are not always repeated. Some structures have more than one record in an assay (separate samples or runs), and their calls can disagree. Calls of active or inactive are those of the source. How the source made its calls: active means hit-call score of the fitted dose curve at least 0.9, where 1 is the maximum; inactive means score below 0.9.

Experiments:
[1] = APR_HepG2_P-H2AX_72hr: Apredica 72-hour HepG2 Assay for H2AX Phosphorylation (AID 2282916); conditions: imaging, actives raise or lower the signal;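 further: phospho-histone H2A.x immunostain intensity per cell marking DNA damage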
In short: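 Human hepatoma HepG2 cells are dosed across ten concentrations (0.39 to 200 uM, 0.5% v/v DMSO) and incubated 72 hr. Phospho-histone H2A.x is then detected by antibody staining alongside c-Jun and Hoechst, and quantified by automated fluorescence imaging.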

[2] = APR_HepG2_MitoMembPot_72hr: Apredica 72-hour HepG2 Assay for Mitochondrial Membrane Potential (AID 2282917); conditions: imaging, actives raise or lower the signal
In short: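 HepG2 cells exposed 72 h to compounds at 0.39–200 uM (0.5% v/v DMSO, duplicates); MitoTracker Red CMXRos 250 nM loaded 30 min before 3.7% formaldehyde fixation, imaged by HCS fluorescence. Bidirectional fit versus DMSO.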

[3] = APR_HepG2_MitoticArrest_72hr: Apredica 72-hour HepG2 Assay for Mitotic Arrest (AID 2282918); conditions: high-content imaging, actives raise or lower the signal
In short: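 Using high-content imaging of fixed HepG2 cells, phospho-histone H3 signal was measured following a 72 hr incubation with ten-point compound dilutions up to 200 uM. DMSO served as the negative control and baseline for bidirectional curve fitting.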

[4] = APR_HepG2_MicrotubuleCSK_72hr: Apredica 72-hour HepG2 Assay for Microtubule CSK Stabilty (AID 2282919); conditions: HepG2 microtubule cytoskeleton, high-content imaging, actives raise or lower the signal
In short: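 Ten-point dosing (0.39–200 uM, 0.5% DMSO) of HepG2 for 72 hr, with taxol as the cytoskeletal positive control. The cells were formaldehyde-fixed and then stained with alpha-tubulin/Cy5 and Hoechst. Imaging at 20x used a −2 um Z offset for tubulin.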

[5] = APR_HepG2_P-H2AX_24hr: Apredica 24-hour HepG2 Assay for H2AX Phosphorylation (AID 2282920); conditions: high-content imaging, actives raise or lower the signal
In short: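 Human HepG2 liver cells, treated 24 hr with test chemicals (0.39–200 uM, final DMSO 0.5% v/v), are fixed and co-stained for phospho-H2A.x and c-Jun with Hoechst. Imaged intensity is fitted in both directions against DMSO controls.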

[6] = APR_HepG2_StressKinase_72hr: Apredica 72-hour HepG2 Assay for Stress Kinase (AID 2282921); conditions: HepG2 stress kinase (phospho-c-Jun) imaging, actives raise or lower the signal
In short: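 After a 72 h compound treatment spanning 0.39 to 200 uM, formaldehyde-fixed cells are labelled for phosphorylated c-Jun and nuclei, imaged by automated fluorescence microscopy, and activity is fitted in both directions relative to DMSO controls.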

[7] = APR_HepG2_StressKinase_24hr: Apredica 24-hour HepG2 Assay for Stress Kinase (AID 2282922); conditions: HepG2 stress kinase (phospho-c-Jun) imaging, actives raise or lower the signal
In short: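 After 24 hr compound treatment (up to 200 uM, final DMSO 0.5% v/v), HepG2 cells are fixed and multiplex-labeled; phospho-c-Jun intensity is captured by high-content fluorescence imaging and analyzed relative to DMSO.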

[8] = APR_HepG2_p53Act_72hr: Apredica 72-hour HepG2 Assay for p53 Activation (AID 2282923); conditions: high-content imaging, actives raise or lower the signal;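 further: average cellular p53 protein immunofluorescence intensity in HepG2 cells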
In short: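 Imaging-based endpoint: after 72 hr compound exposure (up to 200 uM, 0.5% DMSO), fixed and permeabilized monolayers were labelled with anti-p53 antibody and imaged; signal change in either direction was fitted relative to DMSO controls.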

[9] = APR_HepG2_MitoMass_72hr: Apredica 72-hour HepG2 Assay for Mitochondrial Mass (AID 2282924); conditions: high-content imaging, actives raise or lower the signal;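 further: MitoTracker Red CMXRos stain intensity per cell imaged as mitochondrial mass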
In short: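 Steps: treat HepG2 72 hr (0.39–200 uM, duplicate wells); load MitoTracker Red CMXRos, 250 nM, 30 min; fix with 3.7% formaldehyde, permeabilise with 0.5% Triton X-100; capture images, nuclei via Hoechst 33342; fit bidirectionally against DMSO.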

[10] = APR_HepG2_NuclearSize_72hr: Apredica 72-hour HepG2 Assay for Nuclear Size (AID 2282925); conditions: high-content imaging, actives raise or lower the signal
In short: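 Compounds (0.39–200 uM, final DMSO 0.5%) were applied to HepG2 for 72 hr. Cells were then formaldehyde-fixed, permeabilized and labelled with Hoechst 33342. Nuclear diameter was quantified from six images per well.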

[11] = ATG_CRE_CIS: Attagene CIS-FACTORIAL HepG2 Assay for human cAMP Responsive Element (CRE) binding protein 3 (AID 2282926); conditions: HepG2 CRE cis-reporter, Attagene multiplexed mRNA; actives raise or lower the signal
In short: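 Liver-derived HepG2, transfected with a CRE-containing reporter panel, exposed 24 h; transcript levels sized and quantified by capillary electrophoresis of labelled amplicons; signal changes either way referenced to vehicle.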

[12] = biological target: CCAAT/enhancer-binding protein beta (Homo sapiens) (UniProt P17676); experiment: ATG_C_EBP_CIS: Attagene CIS-FACTORIAL HepG2 Assay for human CCAAT/Enhancer Binding Protein (C/EBP) beta (AID 2282927); conditions: HepG2 Attagene cis-factorial transcription factor reporter; actives raise or lower the signal
In short: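 Following a 24 h incubation with test chemical, transfected HepG2 cells yielded RNA whose reporter transcripts were quantified by RT-PCR and fluorescent capillary electrophoresis, with DMSO serving as baseline for bidirectional fitting.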

[13] = ATG_CMV_CIS: Attagene CIS-FACTORIAL HepG2 Assay for human CMV (Internal Marker) (AID 2282928); conditions: HepG2 CMV promoter reporter, transcription factor profiling; actives raise or lower the signal;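 further: endpoint acts as a background internal control marker rather than a target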
In short: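 Fluorescence intensity of RT-PCR-derived reporter fragments, resolved by capillary electrophoresis, gives the signal. HepG2 liver cells bearing transfected cis-element reporters were treated 24 h; activity in either direction was fit relative to DMSO-treated controls.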

[14] = ATG_DR4_LXR_CIS: Attagene CIS-FACTORIAL HepG2 Assay for human Liver X Receptor (LXR), DR4 submotif (AID 2282929); conditions: HepG2 Attagene DR4 cis-reporter, mRNA transcription; actives raise or lower the signal
In short: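 After transient transfection with multiplexed cis-promoter reporter units, HepG2 cells received test chemicals for 24 h. Reporter mRNA induction, detected by fluorescence after RT-PCR and capillary electrophoresis, was scored relative to DMSO.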

[15] = biological target: Aryl hydrocarbon receptor (Homo sapiens) (UniProt P35869); experiment: ATG_Ahr_CIS: Attagene CIS-FACTORIAL HepG2 Assay for human Aryl Hydrocarbon Receptor (Ahr) (AID 2282930); conditions: HepG2 AhR cis-factorial reporter transcription; actives raise or lower the signal
In short: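 Values derive from bidirectional fitting against DMSO negative control. Underlying signal: cis-element reporter mRNA in transiently transfected HepG2, harvested 24 h post-dose and measured by RT-PCR plus capillary electrophoresis.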

[16] = ATG_AP_2_CIS: Attagene CIS-FACTORIAL HepG2 Assay for human Activator Protein 2 (AP-2) (AID 2282932); conditions: HepG2 AP-2 cis-reporter, Attagene transcription factor profiling; actives raise or lower the signal
In short: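 Cells (HepG2) transfected with promoter-driven reporter constructs, treated 24 h. Total RNA reverse-transcribed, reporter cDNA PCR-amplified, FAM-labelled by primer extension, digested, resolved by capillary electrophoresis. Activity fitted both directions versus DMSO.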

[17] = ATG_BRE_CIS: Attagene CIS-FACTORIAL HepG2 Assay for human Bone Morphogenetic Protein (BMP) Response Element (BRE) (AID 2282933); conditions: HepG2 BMP response element reporter, Attagene transcription factor profiling; actives raise or lower the signal
In short: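 HepG2 cells transiently transfected with CIS reporter units (endogenous TF activity, BMP response element), dosed 24 h. Reporter mRNA quantified by RT-PCR, fluorescent labelling and capillary electrophoresis; bidirectional fit vs DMSO baseline.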

[18] = biological target: Retinoic acid receptor alpha (Homo sapiens) (UniProt P10276); experiment: ATG_DR5_RAR_CIS: Attagene CIS-FACTORIAL HepG2 Assay for human Retinoic Acid Receptor Alpha (RARE), DR5 submotif (AID 2282934); conditions: HepG2 Attagene cis-factorial RARE DR5 reporter, mRNA; actives raise or lower the signal;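 on AC50: reporter responds to endogenous RAR alpha beta and gamma in HepG2 not RARA alone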
In short: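 Endpoint fitted in both directions relative to DMSO as negative control. It reflects DR5 cis-element reporter mRNA induction in transiently transfected HepG2 cells, measured 24 h after dosing through RT-PCR and fluorescent capillary electrophoresis.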

[19] = biological target: Transcription factor E2F1 (Homo sapiens) (UniProt Q01094); experiment: ATG_E2F_CIS: Attagene CIS-FACTORIAL HepG2 Assay for human E2F Transcription Factor 1 (AID 2282935); conditions: HepG2 Attagene cis-reporter, E2F reporter RNA transcripts; actives raise or lower the signal
In short: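 First, HepG2 cells were transfected with reporter transcription units. Next, they were dosed for 24 h. Then RNA was isolated, converted to cDNA, PCR-amplified, FAM-labeled, HpaI-digested and analyzed by capillary electrophoresis.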

Measured: AC50

Aryl hydrocarbon receptor (Homo sapiens), sequence (P35869 whole entry, looked up): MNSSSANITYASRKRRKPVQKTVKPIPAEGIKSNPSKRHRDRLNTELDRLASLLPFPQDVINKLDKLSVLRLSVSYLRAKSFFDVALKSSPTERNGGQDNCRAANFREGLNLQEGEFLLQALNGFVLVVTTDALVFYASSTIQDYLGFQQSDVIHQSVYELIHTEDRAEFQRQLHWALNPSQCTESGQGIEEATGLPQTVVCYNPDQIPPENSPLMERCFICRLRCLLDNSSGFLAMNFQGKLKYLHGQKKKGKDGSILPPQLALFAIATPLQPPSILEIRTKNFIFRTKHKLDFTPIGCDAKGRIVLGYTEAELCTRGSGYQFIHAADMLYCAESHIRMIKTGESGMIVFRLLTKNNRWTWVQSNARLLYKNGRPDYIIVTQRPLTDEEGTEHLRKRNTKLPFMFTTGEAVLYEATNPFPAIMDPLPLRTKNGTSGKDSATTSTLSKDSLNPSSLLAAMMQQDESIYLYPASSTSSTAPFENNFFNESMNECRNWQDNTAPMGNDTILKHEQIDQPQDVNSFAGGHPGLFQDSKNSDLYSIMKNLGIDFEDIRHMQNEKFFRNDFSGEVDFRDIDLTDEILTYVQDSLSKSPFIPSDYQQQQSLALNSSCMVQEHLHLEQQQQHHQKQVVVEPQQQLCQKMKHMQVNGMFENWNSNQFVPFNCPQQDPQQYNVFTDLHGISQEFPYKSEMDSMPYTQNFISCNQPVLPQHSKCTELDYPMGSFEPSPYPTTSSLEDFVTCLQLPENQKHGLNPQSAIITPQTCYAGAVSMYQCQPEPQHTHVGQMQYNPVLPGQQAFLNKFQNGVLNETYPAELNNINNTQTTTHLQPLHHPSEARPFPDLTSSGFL
Retinoic acid receptor alpha (Homo sapiens), sequence (P10276 whole entry, looked up): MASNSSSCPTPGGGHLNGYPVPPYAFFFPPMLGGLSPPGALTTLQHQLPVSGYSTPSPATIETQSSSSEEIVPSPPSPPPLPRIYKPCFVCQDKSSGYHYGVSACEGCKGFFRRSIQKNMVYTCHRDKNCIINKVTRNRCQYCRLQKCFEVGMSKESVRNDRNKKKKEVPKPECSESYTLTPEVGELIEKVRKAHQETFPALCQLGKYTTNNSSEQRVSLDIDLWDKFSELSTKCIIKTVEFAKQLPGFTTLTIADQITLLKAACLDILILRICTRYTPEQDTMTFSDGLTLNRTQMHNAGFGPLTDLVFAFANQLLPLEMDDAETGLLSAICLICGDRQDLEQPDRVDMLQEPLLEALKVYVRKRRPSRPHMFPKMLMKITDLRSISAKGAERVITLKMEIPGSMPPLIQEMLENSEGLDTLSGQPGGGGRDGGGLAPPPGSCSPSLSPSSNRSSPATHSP
Transcription factor E2F1 (Homo sapiens), sequence (Q01094 whole entry, looked up): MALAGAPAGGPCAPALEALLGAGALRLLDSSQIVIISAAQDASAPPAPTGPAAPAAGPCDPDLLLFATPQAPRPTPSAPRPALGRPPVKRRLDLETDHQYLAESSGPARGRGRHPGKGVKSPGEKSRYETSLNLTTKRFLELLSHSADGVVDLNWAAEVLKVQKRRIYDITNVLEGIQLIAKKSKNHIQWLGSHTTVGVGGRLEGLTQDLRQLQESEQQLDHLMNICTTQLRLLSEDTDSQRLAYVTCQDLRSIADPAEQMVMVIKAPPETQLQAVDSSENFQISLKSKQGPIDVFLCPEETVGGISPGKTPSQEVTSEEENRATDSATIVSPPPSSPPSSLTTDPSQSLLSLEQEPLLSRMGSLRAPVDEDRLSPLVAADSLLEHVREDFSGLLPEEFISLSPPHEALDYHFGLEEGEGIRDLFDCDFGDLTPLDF
CCAAT/enhancer-binding protein beta (Homo sapiens), sequence (P17676 whole entry, looked up): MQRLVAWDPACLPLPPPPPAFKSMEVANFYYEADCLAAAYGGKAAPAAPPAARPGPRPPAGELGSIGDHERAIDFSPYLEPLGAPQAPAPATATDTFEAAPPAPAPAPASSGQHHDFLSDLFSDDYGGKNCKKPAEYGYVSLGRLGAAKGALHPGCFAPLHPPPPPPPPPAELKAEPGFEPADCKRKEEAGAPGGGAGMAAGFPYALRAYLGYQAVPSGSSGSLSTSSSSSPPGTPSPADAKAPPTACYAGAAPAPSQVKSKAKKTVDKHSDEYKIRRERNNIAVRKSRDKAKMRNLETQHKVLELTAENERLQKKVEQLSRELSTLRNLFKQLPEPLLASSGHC

Oc1c(Cl)c(Cl)c(Cl)c(Cl)c1Cl
active: [11] 19.3 µM and 10.2 µM | [12] 13.7 µM | [13] 28.7 µM and 8.37 µM and 39.7 µM | [14] 31.6 µM and 34.8 µM | [15] 14 µM and 6.01 µM and 874 nM | [16] 26.1 µM | [17] 13.6 µM and 18.2 µM and 31.3 µM | [18] 14.1 µM
inactive: [1] | [2] | [3] | [4] | [5] | [6] | [7] | [8] | [9] | [10] | [11] | [12] | [14] | [16] | [18]

C[C@]12CCC(=O)C=C1CC[C@@H]1[C@@H]2CC[C@@]2(C)[C@H]1CC[C@]2(C)O
active: [14] 163 µM | [16] 33.9 µM | [17] 91.5 µM and 64 µM
inactive: [1] | [2] | [3] | [4] | [5] | [6] | [7] | [8] | [9] | [10] | [11] | [12] | [13] | [14] | [15] | [16] | [17] | [18]

Clc1ccc(C(c2ccccc2Cl)C(Cl)(Cl)Cl)cc1 (stereo not drawn)
inactive: [1] | [4] | [6] | [8] | [9] | [10] | [11] | [12] | [15] | [16] | [17] | [18] | [19]
active: [2] 56.3 µM | [3] 50.9 µM | [5] 82.8 µM | [7] 114 µM | [12] 131 µM | [13] 37.5 µM [middle of 4 runs]

CN(C)CCO
not listed: [19]
inactive: all other assays above

ClC(Cl)=C(c1ccc(Cl)cc1)c1ccc(Cl)cc1
active: [3] 22.5 µM | [5] 53.7 µM | [9] 60.2 µM | [11] 167 µM | [12] 166 µM | [13] 57.2 µM [middle of 4 runs] | [14] 44.6 µM [middle of 4 runs] | [15] 19.8 µM and 122 µM | [16] 135 µM | [18] 13.2 µM
inactive: [1] | [2] | [4] | [6] | [8] | [10] | [11] | [12] | [15] | [16] | [17] | [18]
